Reference: PubChem BioAssay AID492972 (The Scripps Research Institute Molecular Screening Center, 2010)
The campaign covered roughly 340,000 compounds. About 930 (0.27%) were called active. This excerpt belongs to a sample that is enriched for actives. Values without a mark were called inactive.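 The calls were made as follows: active = inhibition above the screen-wide average of all tested compounds plus 3 SD (cut at about 25% in these data); inactive = the rest.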

Each molecule was assayed against Platelet-activating factor acetylhydrolase IB subunit alpha1 (Homo sapiens) (UniProt Q15102) (assay: PAFAH1B3 enzyme inhibitors, primary screen, biochemical, fluorescence polarization, human (AID 492972;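 also: 0% = enzyme with DMSO only and 100% = wells lacking PAFAH1B3 protein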)). Conditions: recombinant PAFAH1B3, FP-rhodamine probe, at 3.39 µM, stronger effect = higher value.
Platelet-activating factor acetylhydrolase IB subunit alpha1 (Homo sapiens), sequence (Q15102 whole entry, looked up): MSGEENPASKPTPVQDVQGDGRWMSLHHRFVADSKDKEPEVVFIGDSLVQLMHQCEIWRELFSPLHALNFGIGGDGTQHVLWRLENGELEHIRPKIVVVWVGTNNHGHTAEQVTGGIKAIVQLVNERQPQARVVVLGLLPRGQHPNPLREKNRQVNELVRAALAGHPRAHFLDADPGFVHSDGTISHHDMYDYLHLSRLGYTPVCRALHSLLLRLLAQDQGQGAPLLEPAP

Compound | inhibition
COc1ccc(N2C(=O)/C(=C/c3ccco3)C(=O)NC2=S)cc1 | 16.7%
O=C1NC(=O)N(c2ccc(F)cc2)C(=O)/C1=C/c1ccc2c(c1)CCCN2Cc1ccccc1 | 4.39%
CCCCCn1c(=O)c(C(=O)NCc2ccccn2)c(O)c2ccccc21 | 4.97%
O=C(c1cc2nc(-c3ccccc3)cc(-c3ccccc3)n2n1)N1CCC2(CC1)OCCO2 | 1.81%
COC(=O)C(O)(c1ccc(NC(=O)c2ccco2)c(OC)c1)C(F)(F)F (stereo not given) | -1.88%
CCOC(=O)c1c(N)n(Cc2ccccc2)c2nc3ccccc3nc12 | 36.2% (active)
COc1cc(Cn2c(N)c(C(=O)NCc3ccco3)c3nc4ccccc4nc32)cc(OC)c1OC | 9.25%
COC(=O)N(c1ccc(OC)cc1)P1(=S)OCCC(C)O1 (stereo not given) | -0.56%
O=C1NC(=O)N(c2ccccc2)C(=O)/C1=C/c1ccc([N+](=O)[O-])s1 | 25.6% (active)
CC/C(=N\NC(=O)c1ccccc1O)c1c(O)n(Cc2ccccc2)c(=O)[nH]c1=O | 13.4%
